# High-throughput results as filed in PubChem BioAssay.
# The list is not random: actives were taken first. Their share in the collection is about 0.5%.
# FXIIa mix inh – human factor XIIa inhibitors, primary screen, biochemical, pooled compound mixtures, fluorogenic substrate | Coagulation factor XII (Homo sapiens), P00748 | purified FXIIa | inhibition, % at 5 µM | hit rate 0.2% among 62,000 | AID 684, 2007;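 also: 0% = enzyme without compound and 100% = no enzyme blank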
# FXIa inh mix – FXIa protease inhibitors in compound pools, primary screen, biochemical, 10-compound mixtures; purified FXIa, fluorogenic substrate, pooled mixtures; Coagulation factor XI (Homo sapiens), P03951; hit rate 0.19% among 62,000; inhibition, % at 5 µM;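 also: each value is inhibition by a whole ten-compound pool holding the compound; 0% = enzyme with no mixture and 100% = wells lacking enzyme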
# CatG inh – human cathepsin G inhibitors, primary screen, biochemical, pooled compound mixtures, AMC fluorescence; AID 581, 2007; P08311; purified enzyme, AMC-tetrapeptide fluorescence; hit rate 0.2% among 62,000; inhibition, % at 5 µM (by protocol);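 active = inhibition above 20% in each of the two mixture wells holding the compound; inactive = inhibition of 20% or less in either well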;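 also: 0% = enzyme control without mixture and 100% = blank lacking enzyme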
# C1s inh – complement C1s protease inhibitors, primary screen, biochemical, 10-compound mixtures; AID 538, 2006; purified C1s, fluorogenic AMC substrate, pooled mixtures; mean inhibition % of two 10-compound mixtures (hits give high values), % at 5 µM (by protocol); Complement C1s subcomponent (Homo sapiens), P09871; hit rate 0.16% among 62,000;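 active = inhibition above 20% in each of the two 10-compound mixture wells holding the compound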;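 also: 0% = enzyme wells lacking compound mixture and 100% = no-enzyme blank wells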
# Target sequence (P09871 16-437 limits assumed): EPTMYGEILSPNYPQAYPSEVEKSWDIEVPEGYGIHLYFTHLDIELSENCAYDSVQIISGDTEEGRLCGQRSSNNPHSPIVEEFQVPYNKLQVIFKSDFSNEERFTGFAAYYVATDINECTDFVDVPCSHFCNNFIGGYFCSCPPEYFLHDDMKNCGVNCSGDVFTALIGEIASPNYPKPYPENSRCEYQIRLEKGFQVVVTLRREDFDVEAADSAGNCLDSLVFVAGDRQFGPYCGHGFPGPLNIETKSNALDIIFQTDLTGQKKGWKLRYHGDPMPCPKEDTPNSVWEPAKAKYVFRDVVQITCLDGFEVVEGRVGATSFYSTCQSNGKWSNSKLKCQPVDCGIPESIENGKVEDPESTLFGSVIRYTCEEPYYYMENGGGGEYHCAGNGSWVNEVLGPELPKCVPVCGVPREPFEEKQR
# Target sequence (P09871 438-688 limits assumed): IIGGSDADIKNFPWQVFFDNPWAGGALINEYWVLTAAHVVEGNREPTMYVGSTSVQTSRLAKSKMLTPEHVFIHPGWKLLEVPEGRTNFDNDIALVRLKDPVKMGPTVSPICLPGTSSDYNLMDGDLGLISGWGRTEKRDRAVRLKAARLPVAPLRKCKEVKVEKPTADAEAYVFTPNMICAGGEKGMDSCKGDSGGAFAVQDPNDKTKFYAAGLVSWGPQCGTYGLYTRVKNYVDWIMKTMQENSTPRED
# * = called active by the depositor; / = no result given. Rule as the data show it, unless noted: active = inhibition above about 20% (passing the limit was not always enough); inactive = the rest.
SMILES,FXIIa mix inh,FXIa inh mix,CatG inh,C1s inh
COC(=O)c1sc(NC(=O)C2CCCCC2C(=O)O)c(C(=O)OC)c1C (stereo unspecified),3,6,10,5
O=C(CCCCCN1C(=O)CCC1=O)Nc1ccc2c(c1)OCO2,23*,5,8,21
O=C(NCc1ccc2c(c1)OCO2)c1ccc(C2SCC(=O)N2Cc2ccco2)cc1 (stereo unspecified),4,1,-8,-14
O=C1C(Cl)=C(N2CCCCC2)C(=O)N1c1ccccc1Cl,5,22*,9,3
CCc1cc(=O)oc2cc(C)cc(OCc3nn[nH]n3)c12,1,0,6,-16
Cc1cc(NC(=O)c2cccc(S(=O)(=O)N3CCCCCC3)c2)n(-c2ccccn2)n1,11,3,42,43*
Cc1cc(NC(=O)CN2CCc3ccccc3C2)nc2c1c(=O)oc1ccccc12,1,-6,8,-39
C=CCNC(=O)c1ccc(C)cc1Cl,4,-6,9,5
CCOC(=O)C1CCN(C(=O)CSc2ccccc2)CC1,6,6,13,65*
COc1ccc(-c2nnc3n2N=C(c2ccccc2)CS3)cc1OC,32*,5,10,12
COC(=O)CSc1nnc(CNC(=O)Cc2ccccc2)n1C,9,26*,3,-4
COc1cccc(-n2c(SCC(=O)N3CCCC3)nc3c([nH]c4ccccc43)c2=O)c1,-6,1,10,2
COC(=O)c1ccccc1NC(=O)c1cc2sccc2n1C,3,-3,31*,-5
CCC(=O)Nc1nc(C)cc(SCC(=O)OC)n1,-1,21*,9,17
CCOc1ccc2[nH]c3c(N4CCN(c5ccccn5)CC4)ncnc3c2c1,1,1,11,69*
O=C(CCn1[nH]c(=O)c2ccccc2c1=O)OC1CCCCC1,4,21*,10,15
COc1ccc(S(=O)(=O)N2CCC(NC(=O)Nc3ccc(C)cc3)CC2)cc1,22*,4,1,4
CCOn1c(=O)c(-c2cc3ccccc3o2)[n+]([O-])c2ccccc21,-13,24*,6,3
COC(=O)Cc1c(C)c2c(OCc3nn[nH]n3)cc(C)cc2oc1=O,24*,-4,4,-51
Cc1nn(-c2ccccc2)c2c1C(O)n1c(nc3ccccc31)S2 (stereo unspecified),2,3,5,-4
COc1ccc(C)cc1NC(=O)CSc1nnc(-c2ccccn2)n1Cc1ccco1,4,2,9,-4
COCCNS(=O)(=O)c1ccc(SC)cc1,-7,7,10,15
CCc1ccc(-c2cn(-c3nc(C)cc(C)n3)c(=N)o2)cc1,-3,5,8,52*
COc1ccc(CCNc2cc(=O)[nH]c(N)n2)cc1,12,-3,-4,-6
CCCCn1c(SCC(=O)NCc2cccs2)nc2c1c(=O)n(C)c(=O)n2C,1,3,-1,-30
SMILES,FXIIa mix inh,FXIa inh mix,CatG inh,C1s inh
COc1ccc(CCN2C(=O)CC(C(N)=O)SC2=Nc2ccccc2)cc1OC (stereo unspecified),10,6,-3,-8
CC(C)(C)OC(=O)N[C@@H](Cc1ccccc1)c1nnc(S(=O)(=O)Cc2ccccc2)o1,-3,8,83*,5
CSc1ccccc1N=Cc1nc(-c2ccccc2)oc1O,12,4,13,10
CCOC(=O)c1c(C)[nH]c(C(=O)COC(=O)C2CC2C)c1C (stereo unspecified),6,27*,17,13
CC(C)NC(=O)CN(CCc1ccccc1)S(C)(=O)=O,22*,10,14,8
O=C(Nc1nc(-c2nc3ccccc3s2)cs1)c1ccco1,8,1,5,-47
CCOc1ccc(-c2nnn(CC(=O)c3ccc4c(c3)OCCO4)n2)cc1,1,9,9,13
Cn1c(=O)n(C)c2cc(C(N)=O)ccc21,32*,2,14,16
CC1(C)Oc2ccc3ccc(=O)oc3c2/C(=C/N)C1=O,-5,4,-2,0
Cc1cccc(-n2c(CNC(=O)c3ccc(S(=O)(=O)N4CCCC4)cc3)n[nH]c2=S)c1,16,1,8,3
Nc1cc(N)nc(SCCOc2ccccc2)n1,7,-10,-13,-74
Cc1cnc(C(=O)Nc2ccccc2-c2ccc(C)o2)cn1,5,-2,28*,-16
COc1ccc(S(=O)(=O)N(CC(=O)NC2CC2)c2ccc(C)cc2)cc1OC,4,0,10,11
COCCNC(=O)c1cc(-c2ccc(OC)c(OC)c2)on1,12,0,-2,-2
CCN(CC)C(=O)CSc1nc2ccccc2c(=O)n1OC,-19,1,2,-32
O=C(Oc1ccc(N2C(=O)CCC2=O)cc1)c1ccco1,4,-1,1,1
CCOC(=O)c1c(NC(=O)CSc2nnnn2CC)sc(C)c1C,-18,1,-9,-13
CCOC(=O)Cc1csc(-n2sc3ccccc3c2=O)n1,31*,-1,10,-8
CSc1nnc(-c2sc3cc(Cl)ccc3c2Cl)n1C,0,11,1,-39
CCOc1cc2[nH]c(=S)n(CC3CCCO3)c(=O)c2cc1OCC (stereo unspecified),20,8,14,22*
COc1ccc(CCNC(=O)c2cc(-c3ccccc3)on2)cc1OC,47*,7,9,7
CCOC(=O)CCc1nc2ccccc2[nH]1,0,-2,-10,-18
O=C(O)COCc1nc2ccccc2[nH]1,-11,10,14,22*
O=c1cc(-c2ccccc2)nc2nc(-c3ccccc3)[nH]n12,11,6,10,44*
O=C1c2oc3ccc(F)cc3c(=O)c2C(c2ccccc2)N1CC1CCCO1 (stereo unspecified),-18,-10,-19,-10
SMILES,FXIIa mix inh,FXIa inh mix,CatG inh,C1s inh
c1ccc(Cn2ncc3c(N4CCCCC4)ncnc32)cc1,11,2,5,-34
O=C(Oc1cc2oc(=O)c3c(c2cc1Cl)CCCC3)c1ccco1,-16,2,6,-27
Cc1ccc2c(c1)CC1(CN2C)C(=O)OC2(CCCCC2)OC1=O,10,21,7,2
CN1CC2(Cc3c1ccc1ccccc31)C(=O)OC(C)(C)OC2=O,3,-4,42*,-36
COc1ccc(C2=Nn3c(nnc3-c3ccccc3)SC2)cc1OC,3,10,6,0
Cc1ccc(C)c(N2CCN(C(=O)c3cc(S(=O)(=O)N4CCOCC4)ccc3F)CC2)c1,10,5,-3,-1
CCn1c(SC)nnc1-c1sc2cc(Cl)ccc2c1Cl,42*,18,10,15
COc1ccc(CNC(=O)c2cc(-c3ccccc3OC)on2)cc1,9,5,10,16
O=C(NCc1ccco1)C(Cc1ccccc1)N1C(=O)c2ccccc2C1=O (stereo unspecified),4,26*,-2,1
CCC(C)NC(=O)CCNS(=O)(=O)c1ccc(Br)cc1 (stereo unspecified),11,21,36,21
